Compound activity (PubChem)
rCAG binder: binders of r(CAG) RNA repeats, primary screen, biochemical, fluorescence; r(CAG) RNA repeat, TO-PRO-1 dye displacement fluorescence; inhibition, % at 3 µM; hit rate 1.3% among 370,000; AID 651821, 2012;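 active = inhibition above the plate cutoff, the mean of all test compounds on that plate plus 3 SD, cut at about 35% in these data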;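 also: higher means more dye released from RNA so lower well fluorescence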
MsrA inhibitor: bovine MsrA enzyme inhibitors, primary screen, biochemical, absorbance, HTS | hit rate 0.75% among 360,000 | inhibition, % at 15.5 µM | purified bovine MsrA, absorbance read-out; in the data active = inhibition above about 4.5%
MsrA act: bovine MsrA enzyme activators, primary screen, biochemical, absorbance, HTS | AID 602163, 2012 | Methionine sulfoxide reductase A (Bos taurus) | activation, % at 10.6 µM | purified bovine MsrA, absorbance read-out | hit rate 0.3% among 360,000; in the data active = activation above about 7.5%
sPLA2-III inh: human group III sPLA2 inhibitors, primary screen, biochemical, QFRET, BODIPY PC-A2 liposome substrate; Group 3 secretory phospholipase A2 (Homo sapiens), Q9NZ20; QFRET BODIPY PC-A2 liposome hydrolysis, fluorescence; inhibition, % at 12.2 µM; hit rate 0.56% among 370,000;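 active = inhibition above mean plus 3 SD of compounds lying within the high and low control bounds, cut at about 19% in these data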
Target sequence (Q9NZ20 whole entry, looked up): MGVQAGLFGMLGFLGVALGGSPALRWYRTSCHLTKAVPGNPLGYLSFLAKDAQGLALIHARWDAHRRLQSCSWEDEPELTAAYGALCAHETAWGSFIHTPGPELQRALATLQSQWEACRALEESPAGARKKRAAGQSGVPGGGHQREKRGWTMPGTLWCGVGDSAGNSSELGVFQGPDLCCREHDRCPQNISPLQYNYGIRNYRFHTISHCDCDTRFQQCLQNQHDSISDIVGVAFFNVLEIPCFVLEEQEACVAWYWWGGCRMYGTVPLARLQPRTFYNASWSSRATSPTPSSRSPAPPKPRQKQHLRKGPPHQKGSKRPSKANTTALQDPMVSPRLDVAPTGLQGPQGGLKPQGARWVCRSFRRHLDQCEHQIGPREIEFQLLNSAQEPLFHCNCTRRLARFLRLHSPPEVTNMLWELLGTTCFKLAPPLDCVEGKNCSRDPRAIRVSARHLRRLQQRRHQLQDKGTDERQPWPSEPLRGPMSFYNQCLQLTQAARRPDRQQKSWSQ
Numbers stand for hits; - = inactive; . = no result given. The list is not random: actives were taken first. Their share in the collection is about 2.8%.

SMILES	rCAG binder	MsrA inhibitor	MsrA act	sPLA2-III inh
CC1CN(C(=O)C2CCCC2)C(C)CN1C(=O)C1CCCC1 (configuration not stated)	-	-	-	-
COc1cc(/C=C/C=C2/CC/C(=C/C=C/c3ccc(O)c(OC)c3)C2=O)ccc1O	80.3	-	-	-
Cc1cccc(N=Nc2cn[nH]c2-c2ccco2)c1	-	-	-	-
COC(=O)CC1C(=O)NCCN1C(=O)c1ccc(S(=O)(=O)N2CCOCC2)cc1 (configuration not stated)	-	-	-	-
COc1cc(/C=N/NC(=O)c2cccc(NC(=O)c3ccccc3)c2)ccc1O	-	4.6	-	-
CNC(=O)N(O)C1N(C)C(=O)N(CC(=O)OC)C1(C)C (configuration not stated)	-	-	-	-
Cc1cc2nc3ccc(=[N+](C)C)cc-3sc2cc1N	.	.	19	.
CCOC(=O)C1=NN(C(=O)Nc2ccc(OC)cc2)C2C(=O)N(c3cccc(C(F)(F)F)c3)C(=O)C12 (configuration not stated)	54	-	-	-
CC(=O)N1CCCc2cc(S(=O)(=O)N(C)Cc3ccccc3)ccc21	-	-	-	-
COC(=O)C1=C(O)/C(=C\c2ccc(CNC(=O)C(=O)Nc3ccc(C)cc3)o2)N=C1C	-	-	-	-
COc1cc(C)c(C(=O)Oc2cc(C)c(C(=O)O)c(O)c2)c(O)c1	35	-	-	-
COC(=O)c1ccc(C(=O)OC)c(NC(=S)N2CC(C)CC(C)C2)c1 (configuration not stated)	-	-	-	-
CC(C)CCn1c(SC(C)C(=O)NC2CC2)nc2ccccc2c1=O (configuration not stated)	-	-	-	-
CCCn1c(/C=N/Nc2nc3ccccc3[nH]2)nc2ccccc21	-	-	-	30.9
C=CCN1C(=O)/C(=C\c2ccc(Cl)cc2)N=C1SCC(=O)NC1CCCCC1	.	.	-	.
Cc1nc2c(C(=O)NCc3ccc(F)cc3)c[nH]n2c(=O)c1Cl	46	-	-	-
CSc1nc(-c2ccc(Cl)cc2Cl)[nH]c(=O)c1C#N	42.6	-	-	-
COC(=O)c1cccc(-n2sc3ccccc3c2=O)c1	-	-	11	-
O=C1/C(=C/c2cccnc2)N=C2CCCCCN12	-	4.6	-	-
CC(=O)c1ccc(C(=O)N2CCCC(C(=O)c3ccc(Cl)cc3)C2)s1 (configuration not stated)	-	-	-	-
Cc1nc(SCC(=O)N2CCCCC2)c2c(C)c(C)sc2n1	-	-	-	-
COc1ccc(-c2csc(NC(=O)CSc3nc(C)cs3)n2)cc1	-	-	-	-
NC(=O)c1nn2c(C(F)(F)F)cc(-c3ccccc3)nc2c1Br	-	4.6	-	-
Cc1nn(-c2ccccc2)c(N2CCCC2)c1/C=N/NC(=O)c1cc(-c2ccccc2)nc2ccccc12	-	4.6	-	-
CCOC(=O)C(N)CSC1CC(=O)N(c2ccc(C(=O)OC)cc2)C1=O (configuration not stated)	-	-	11.4	-
SMILES	rCAG binder	MsrA inhibitor	MsrA act	sPLA2-III inh
Cc1ccc(/C(O)=C2/C(=O)C(=O)N(CCN3CCOCC3)C2c2cccnc2)cc1 (configuration not stated)	-	-	-	-
CC1=C(C#N)c2nc(N)c(C#N)c(C)c2/C1=C\c1ccc(OCC(=O)O)c(Cl)c1	47	-	-	-
Cc1nc2scc(-c3cccs3)c2c(=O)o1	-	-	-	-
[O-][n+]1onc2c1C(N1CCOCC1)CCC2N1CCOCC1 (configuration not stated)	-	-	-	-
Cc1ccc2nc(-c3ccc(NS(=O)(=O)c4ccc(F)c(F)c4)cc3)sc2c1	75	-	-	-
CCOC(=O)c1c(NC(C)=O)sc2c(O)c(Br)cc(Br)c12	44	-	-	-
O=[N+]([O-])CC(=Nc1ccc(Cl)cc1)N/N=C\c1oc(O)c2ccccc12	53.2	-	-	-
Cc1cc(C(=O)Nc2ccc(S(=O)(=O)Nc3onc(C)c3C)cc2)cs1	-	-	-	-
Cc1cccc(S(=O)(=O)NCCNS(=O)(=O)c2cccc(C)c2)c1	-	-	-	-
COc1cc(/C=C2\SC(=O)N(c3ccc(Cl)cc3)C2=O)cc([N+](=O)[O-])c1O	-	7.1	-	-
N=C1/C(=C\c2ccc(OC(=O)c3ccccc3)cc2)C(=O)N=C2SC(N3CCOCC3)=NN12	42	-	-	-
CCOc1ccccc1/C=C(\C(=O)O)c1ccc(S(=O)(=O)N2CCCCC2)s1	45.2	-	-	-
CN(CCC#N)C(=O)CSc1nc2scc(-c3ccccc3)c2c(=O)[nH]1	-	-	-	-
COc1cc(C=NNC(=O)c2ccccc2-n2cccc2)ccc1O	-	-	-	-
CCc1ccc(NS(=O)(=O)c2cccc3nonc23)cc1	-	-	-	-
C[C@H]1[C@H](c2ccccc2)C[C@@H](C(=O)O)C1(C)C	-	-	-	-
Cc1nn(CC(=O)Nc2c(C)n(C)n(-c3ccccc3)c2=O)c(C)c1[N+](=O)[O-]	-	-	-	-
O=C(COc1ccc2c3c(c(=O)oc2c1)CCCC3)NC(Cc1ccc(Cl)cc1)C(=O)O (configuration not stated)	38	-	-	-
COc1cc(/C=C(/C#N)C(=O)Nc2ccccc2)ccc1OCc1ccc(C(=O)O)cc1	40	-	-	-
COc1cccc2sc(Nc3nc4ccc(NC(C)=O)cc4s3)nc12	49.4	-	-	-
Cc1ccc(-c2csc(NS(=O)(=O)c3cccc(F)c3)n2)o1	71	-	-	-
Oc1ccc(N=Cc2ccc(-c3cccs3)s2)cc1	-	5.2	-	-
O=C(c1ccccc1)c1c2c(cc3sc4ccccc4[n+]13)-c1cccc3cccc-2c13	-	-	-	23.4
COc1cc(OC)cc(C(=O)NCCN2C(=O)C3C4C=CC(C4)C3C2=O)c1 (configuration not stated)	-	.	.	-
O=C(O)C(CO)N=Cc1c(O)c2ccccc2oc1=O (configuration not stated)	-	4.6	-	-
SMILES	rCAG binder	MsrA inhibitor	MsrA act	sPLA2-III inh
Cc1sc(NC(=O)CSc2n[nH]c(N)n2)c(C#N)c1C	50	-	-	-
O=C(O)CCCCCCCCCCCc1ccccc1	36	-	-	-
COc1cc(/C=C2\SC(=O)N(CC(=O)Nc3ccc(C)cc3)C2=O)cc(Cl)c1OCC(=O)O	-	-	-	-
CCCC(C)c1nnc(NC(=O)c2cc(C(=O)OC)cc([N+](=O)[O-])c2)s1 (configuration not stated)	50.2	-	-	-
CC(=O)Oc1cc(C(=O)OCC(=O)NC23CC4CC(CC(C4)C2)C3)cc(OC(C)=O)c1OC(C)=O	53	-	-	-
COC(=O)c1nc(N)sc1-c1ccc(Cl)cc1	-	-	-	-
O=C(c1cc(Cl)nc2ccccc12)N1CCN(S(=O)(=O)c2ccccc2[N+](=O)[O-])CC1	-	-	-	-
COc1ccc(OC)c(NC(=O)C2(C)CCN2C(=O)C2(c3ccccc3)CCCC2)c1 (configuration not stated)	-	-	-	-
CC(=O)c1ccc(Nc2nc3ccccc3nc2NS(=O)(=O)c2cccs2)cc1	-	-	-	-
Cc1ccc(S(=O)(=O)NNC(=O)c2ccncc2)cc1	-	-	-	-
CN(C)c1ccc(Cc2cc3c(O)ccc(O)c3cc(Cc3ccc(N(C)C)cc3)c2=O)cc1	76	-	-	-
